Over roughly 35,000 sequences, “fluorescence intensity (a.u.)” has its median near 10,000; the highest 2% begin near 52,000. What follows is part of a selection rich in the highest values, with near analogues and random picks from the rest.
What follows are sequences tested against T1, OsWOX13 (Oryza sativa, UniProt Q5QMM3 1-267) (assay: protein-binding microarray (RPBM); PBS, 2% BSA, 51.3 ng/ul salmon testes DNA, 50 uM zinc acetate, 200 nM TF, 25 C, 1 h; high values mean tight binding). Conditions: protein: recombinant; tags: N-terminal polyhistidine and DsRed monomer fusion (pET32a); label: CyDye5-dUTP incorporated in the synthesized complementary strand; 3' TTTTT single-stranded linker to array surface; dsDNA, one strand shown.
T1 sequence: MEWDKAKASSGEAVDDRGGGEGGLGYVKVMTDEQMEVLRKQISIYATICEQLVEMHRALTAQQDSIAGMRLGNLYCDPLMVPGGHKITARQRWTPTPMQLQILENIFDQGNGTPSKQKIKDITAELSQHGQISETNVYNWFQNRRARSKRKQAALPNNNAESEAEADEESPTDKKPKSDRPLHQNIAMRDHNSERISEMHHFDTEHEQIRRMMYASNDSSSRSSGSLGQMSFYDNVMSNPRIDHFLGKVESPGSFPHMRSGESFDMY
In short: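 Per-feature fluorescence intensity (arbitrary units), read on an Axon 4000B scanner, is the binding signal. Transcription factors carrying an N-terminal polyhistidine tag and DsRed fusion were expressed in E. coli BL21-CodonPlus and purified on Ni–NTA. A custom Agilent array, made double-stranded by primer extension with Cy5-dUTP and blocked with 2% BSA, was incubated with 200 nM protein in PBS, 2% BSA, salmon testes DNA and 50 µM zinc acetate at 25 °C for 1 h and then washed.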
“TAGTTAAATTTCCATTTAACTAGGGATAAATTAAATGGCTCGGAGTCACCTAGTGCAG” was tested, and the binding signal was 20200 fluorescence intensity (a.u.).
In the case of “TACTAATTACTACTAACCGTTAAAAGTAGCCGCCGGTTAACGGAGTCACCTAGTGCAG”, the binding signal is reported as 17800 fluorescence intensity (a.u.).
For “CAACACATGATTGCCGGGCTTTCTTCCCTCTCGTCCTGAGCGGAGTCACCTAGTGCAG”, the binding signal was 32000 fluorescence intensity (a.u.).
With “AATAACTGATAAAAGATATATGATTTTGGAGAAATGTGTGCGGAGTCACCTAGTGCAG” the binding signal was 26100 fluorescence intensity (a.u.).
“CATCCATCCAACTTAATTTGACAGCAACTCACTGCAGCTTCGGAGTCACCTAGTGCAG” was tested, and the binding signal was 12000 fluorescence intensity (a.u.).
“GAGATCACATTAACTAATTGATTAACTAATTACTTCATCCCGGAGTCACCTAGTGCAG” was tested, and the binding signal was 29600 fluorescence intensity (a.u.).
With “TTTGATTGTTTCCATTTGCAATTTCTAAATACGAACCTGCCGGAGTCACCTAGTGCAG” the binding signal was 57500 fluorescence intensity (a.u.).
For “AGCCTAATTAATACATAATTAGCACATGTTTACTGTAGCACGGAGTCACCTAGTGCAG”, the binding signal was 55100 fluorescence intensity (a.u.).
With “GCCGCCACCTTCGCCTTTATAAAGCTTACCTTTGCTACCACGGAGTCACCTAGTGCAG” the binding signal was 64800 fluorescence intensity (a.u.).
In the case of “AAAATTGACTAGAGTGCTCTCACAAAATAAACTAGAGAGACGGAGTCACCTAGTGCAG”, the binding signal is reported as 7000 fluorescence intensity (a.u.).
For “GATTAATGATTAATTAATAATATGTTAATGAGTTTTATCCCGGAGTCACCTAGTGCAG”, the binding signal was 52500 fluorescence intensity (a.u.).
For “GTTAACTAATTAGGGCGTATGAACAAGTCATCGTGGCAGTCGGAGTCACCTAGTGCAG”, the binding signal was 23000 fluorescence intensity (a.u.).
“CCCGATTGACAAGCTGACTCAGCATGGAGGGACCCACATGCGGAGTCACCTAGTGCAG” was tested, and the binding signal was 37700 fluorescence intensity (a.u.).
With “ATAATATATGATTAATTAAGTTTTAATTATTACAAACTTGCGGAGTCACCTAGTGCAG” the binding signal was 37000 fluorescence intensity (a.u.).
For “AACCAATTTATATTGTCAGAAGAAAATGCATTATATAGGTCGGAGTCACCTAGTGCAG”, the binding signal was 6730 fluorescence intensity (a.u.).
For “CCTGATTAATTGGGTCGTCGTTCCATTCCCAGCCGATCGACGGAGTCACCTAGTGCAG”, the binding signal was 65200 fluorescence intensity (a.u.).
With “TGTTAGATGATAAAACATGATTAATATTTTATGTGTGACTCGGAGTCACCTAGTGCAG” the binding signal was 4360 fluorescence intensity (a.u.).
“GCTAATCATAGACTAATTAGGCTTAAAAGATTTGTCTCGCCGGAGTCACCTAGTGCAG” was tested, and the binding signal was 37200 fluorescence intensity (a.u.).
In the case of “TAATAATTATAATTAATTACCGGAGTTACTTATTCTAAACCGGAGTCACCTAGTGCAG”, the binding signal is reported as 60400 fluorescence intensity (a.u.).
For “TGGCCGGTGATTTACCGTACTAGTGATGTATGCGTGCAAACGGAGTCACCTAGTGCAG”, the binding signal was 3650 fluorescence intensity (a.u.).
In the case of “GCTAATTTGGGCACCATATTGGGCCTGATTTTGGTAAACACGGAGTCACCTAGTGCAG”, the binding signal is reported as 6980 fluorescence intensity (a.u.).
In the case of “TGCTTAATTAATTATGTGCTAATGAGGTCTTTCATTTTACCGGAGTCACCTAGTGCAG”, the binding signal is reported as 56100 fluorescence intensity (a.u.).
In the case of “CAATGCTTGCTTGATTGGGAGCGCGTCGTCGAGGGCGTCGCGGAGTCACCTAGTGCAG”, the binding signal is reported as 14400 fluorescence intensity (a.u.).
In the case of “ATGTTCCTATCAGTTGCTAATTATTAGTGTGACATCAATCCGGAGTCACCTAGTGCAG”, the binding signal is reported as 16300 fluorescence intensity (a.u.).
In the case of “AACAAGATTGTGATTCATACATCTGCATCTTATTTTGTATCGGAGTCACCTAGTGCAG”, the binding signal is reported as 3650 fluorescence intensity (a.u.).
In the case of “CGAGATAAATCACGGTAATCACAGCAACAGCAACAGCAACCGGAGTCACCTAGTGCAG”, the binding signal is reported as 10400 fluorescence intensity (a.u.).
With “CAGAATTTACAAAATGGATTGACCAAAAGCCTAATTAATTCGGAGTCACCTAGTGCAG” the binding signal was 7770 fluorescence intensity (a.u.).
With “ATAATAAGATTAAAATAACATTTACCCGTTGCAAAGCACGCGGAGTCACCTAGTGCAG” the binding signal was 3610 fluorescence intensity (a.u.).
In the case of “GAGGGAGTACTAATTATTTAATTTGATGATTATAATACTTCGGAGTCACCTAGTGCAG”, the binding signal is reported as 17900 fluorescence intensity (a.u.).
“AAGCCTAATTAATCCATCCTTAGCAGATGTGGGTTACCGTCGGAGTCACCTAGTGCAG” was tested, and the binding signal was 8630 fluorescence intensity (a.u.).
